Here are results for 38 compounds from PubChem BioAssay (NCI).

SMILES strings stand for the structures. This is part of a sample that, as a whole, favours compounds with a hit. Of some 83,000 tested, about 20% had one in any assay.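 96-well plates, one dose, 48 hours. Percent growth reported; active if below 10.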 The source made the active and inactive calls.

The subject of one test is KM12 colon. Put plainly: NCI-60 one-dose screen, 48 h (100 = growth as untreated, 0 = no growth, -100 = all killed). To be noted: 10 µM unless noted.
In the case of `COc1c(B(O)O)cc(F)cc1-c1nc2c(F)cc3[nH]ncc3c2c2c1CCCC2`, the growth is 7.55% (active).
As for `CC1=C(C(=O)Nc2ccccc2)C(c2cccc(Cl)c2Cl)n2c(nc3ccccc32)N1` (stereo unspecified), the growth was 32.9% (inactive).
Consider `COc1ccccc1NC(=O)c1ccc(NC(=O)CCl)s1`, for which the growth was 25.8% (inactive).
In the case of `O=C(CSc1nc2sc3c(c2c(=O)n1-c1ccc(Cl)cc1)CCCC3)NNC(=O)c1ccc(Br)cc1`, the growth is 96.6% (inactive).
In the case of `O=C1CCC(N2C(=O)c3cccc(NCCOCCOCCOCCC(=O)NCCCC(=O)NC(c4ccc5c(c4)OCO5)c4cc(Cl)c5cccnc5c4O)c3C2=O)C(=O)C1` (stereo unspecified), the growth was 13.4% (inactive).
As to `NCCCCn1c(SCCc2c[nH]c3ccccc23)nnc1-c1ccc2ccccc2n1`, the growth was 13.1% (inactive).
Consider `CCCSc1nnc(-c2sc3nc4ccccc4n3c2C)o1`, for which the growth is 101% (inactive).
Take `Cc1ccc2c(c1)/C(=C/C(=O)c1cc3ccccc3oc1=O)C(=O)N2`: the growth is 86.9% (inactive).
In the case of `Cn1cc(-c2cc(N)n3nc(-c4c[nH]c5ccccc45)cc3n2)c2cc(F)ccc21`, the growth is -33.9% (active).
For `COc1ccccc1/C=C/c1cccc(NC(=S)NCCCCN(C)C)c1`, the growth is -52.9% (active).
For the compound `O=C1NC(=S)/C(=C/c2cn(-c3ccccc3)nc2-c2ccccc2)S1`, the growth is 19.4% (inactive).
Turning to `Cc1cc(C)c2[nH]c(=O)c(C(c3nnnn3Cc3ccc4c(c3)OCO4)N3CCN(C)CC3)cc2c1` (stereo unspecified), the growth is 105% (inactive).
As to `C[C@@H]1[C@H]2C[C@@H](C[C@H]1NCc1nc3ccccc3n1C1CCCCCC1)C2(C)C`, the growth is 68.6% (inactive).
The same measure, in the same setting: in the case of `O=c1c(-c2nc(-c3ccccc3)c(-c3ccccc3)[nH]2)coc2ccc(F)cc12` it was 23.4% (inactive); in that of `CN1CCc2c(sc3ncnc(N/N=C/c4cccc(Cl)c4Cl)c23)C1`, 88% (inactive); in that of `COc1ccc(N=Nc2c(N)nn3c(N)c(C#N)c(-c4ccccc4)nc23)cc1`, 45% (inactive).
For `COc1ccc(/C=C/C(=O)c2ccc(OC)c(S(N)(=O)=O)c2)c(C(F)(F)F)c1`, the growth is 6.97% (active).
`COc1ccc(C2=Nc3c(N)nc(N)nc3NC(c3ccc(Oc4nc(Nc5ccc(F)cc5)nc(N(C)C)n4)c(OC)c3)C2)cc1` (stereo unspecified): the growth was 74.9% (inactive).
Regarding `COc1ccc(NC(=O)NN2C(=O)c3ccccc3N(C)C2c2ccc(OC)cc2)cc1` (stereo unspecified), the growth was 101% (inactive).
For `COc1nc(N)ncc1-c1ccc2ncnc(N3CCc4cc(F)c(Cl)cc43)c2c1`, the growth was 70% (inactive).
The same measure, in the same setting: the same measure for `COc1ccc(NC(=O)Nc2nc3ccc([N+](=O)[O-])cc3s2)cc1`: 3.81% (active).
The same measure, in the same setting: the same measure for `COc1ccc(NC(=O)N/N=C/c2c[nH]c3ccccc23)cc1`: 24.7% (inactive).
Regarding `CC1=C(C(=O)Nc2ccccc2)C(c2ccc3ccccc3c2)n2c(nc3ccccc32)N1` (stereo unspecified), the growth is 69.4% (inactive).
With `O=C(N/N=C/c1c[nH]c2ccccc12)Nc1ccccc1Cl`, the growth is -44.2% (active).
Regarding `O=C(N=Nc1c(O)[nH]c2ccc(Br)cc12)c1ccc2nc(-c3ccc(Cl)cc3)[nH]c2c1`, the growth is 22.4% (inactive).
Consider `COc1ccc2c(c1)C(Sc1ccc(Br)cc1)c1c(nc(N)c(C#N)c1N)O2` (stereo unspecified), for which the growth was 74.7% (inactive).
Regarding `C=CC(=O)N1CCN(c2ccc3nc4c(nc3c2C(F)(F)F)C(=O)c2ncccc2C4=O)CC1`, the growth is 9.15% (active).
Consider `COc1ccc(NC(=O)CSc2nnc(-c3ccc(-c4nc5ccc(Cl)cc5[nH]4)cc3)o2)cc1`, for which the growth was 29.6% (inactive).
Turning to `O=c1[nH]c2ccccc2cc1COc1ccc(Nc2nccc(-c3ccc(Cl)cc3)n2)cc1`, the growth was 99.3% (inactive).
With `Cc1ccc(C(=O)Nc2ccc(-n3ccnc3)c(C(F)(F)F)c2)cc1C#Cc1cnc2cccnn12`, the growth is 21.9% (inactive).
Same read-out and setting: the same measure for `Cc1cccc(/C=C/c2ccc(NC(=S)NCCCCN(C)C)cc2)c1`: -48.6% (active); for `N#Cc1cc(-c2ccc3ncnc(N4CCc5cc(F)c(Cl)cc54)c3c2)cnc1N`: 67.2% (inactive); for `COc1ccc(-c2nnc3c(/C=C/c4ccc(Br)cc4)nc4ccccc4n23)cc1`: 85.2% (inactive).
On the same count and under the same terms, the same measure for `O=C(CSc1nnc(-c2ccc(-c3nc4ccccc4[nH]3)cc2)o1)Nc1ccccc1`: 70.1% (inactive); for `NC(=O)c1ccc(-c2ccc3ncnc(N4CCc5cc(F)c(Cl)cc54)c3c2)cn1`: 96.1% (inactive); for `O=C(Nc1ccc(-c2ccc3c(c2)NC(=O)/C3=C\c2ccc[nH]2)cc1)Nc1ccc(Cl)c(C(F)(F)F)c1`: 22.3% (inactive).
As to `Nc1nn2c(-c3cc4cc(Br)ccc4oc3=O)ccnc2c1N=Nc1ccc(Br)cc1`, the growth is 51.7% (inactive).
The same measure, in the same setting: in the case of `FC(F)(F)c1cc2c(Cl)ncnc2n1CCN1CCCCC1` it was 93.9% (inactive).

The next test deals with MDA-MB-468 breast. Described as above. To be noted: 10 µM unless noted.
Take `COc1c(B(O)O)cc(F)cc1-c1nc2c(F)cc3[nH]ncc3c2c2c1CCCC2`: the growth is -11% (active).
The same measure, in the same setting: the same measure for `CC1=C(C(=O)Nc2ccccc2)C(c2cccc(Cl)c2Cl)n2c(nc3ccccc32)N1` (stereo unspecified): -32.2% (active); for `COc1ccccc1NC(=O)c1ccc(NC(=O)CCl)s1`: -29.6% (active); for `O=C(CSc1nc2sc3c(c2c(=O)n1-c1ccc(Cl)cc1)CCCC3)NNC(=O)c1ccc(Br)cc1`: 69.7% (inactive).
`O=C1CCC(N2C(=O)c3cccc(NCCOCCOCCOCCC(=O)NCCCC(=O)NC(c4ccc5c(c4)OCO5)c4cc(Cl)c5cccnc5c4O)c3C2=O)C(=O)C1` (stereo unspecified): the growth is -33.9% (active).
Turning to `NCCCCn1c(SCCc2c[nH]c3ccccc23)nnc1-c1ccc2ccccc2n1`, the growth was -87.1% (active).
Regarding `CCCSc1nnc(-c2sc3nc4ccccc4n3c2C)o1`, the growth is 88.9% (inactive).
`Cc1ccc2c(c1)/C(=C/C(=O)c1cc3ccccc3oc1=O)C(=O)N2`: the growth was -69.3% (active).
For the compound `Cn1cc(-c2cc(N)n3nc(-c4c[nH]c5ccccc45)cc3n2)c2cc(F)ccc21`, the growth was 8.2% (active).
Turning to `COc1ccccc1/C=C/c1cccc(NC(=S)NCCCCN(C)C)c1`, the growth is -86% (active).
For `O=C1NC(=S)/C(=C/c2cn(-c3ccccc3)nc2-c2ccccc2)S1`, the growth is 22.3% (inactive).
In the case of `Cc1cc(C)c2[nH]c(=O)c(C(c3nnnn3Cc3ccc4c(c3)OCO4)N3CCN(C)CC3)cc2c1` (stereo unspecified), the growth was 113% (inactive).
The same measure, in the same setting: in the case of `C[C@@H]1[C@H]2C[C@@H](C[C@H]1NCc1nc3ccccc3n1C1CCCCCC1)C2(C)C` it was 2.05% (active); in that of `O=c1c(-c2nc(-c3ccccc3)c(-c3ccccc3)[nH]2)coc2ccc(F)cc12`, 16% (inactive).
Regarding `CN1CCc2c(sc3ncnc(N/N=C/c4cccc(Cl)c4Cl)c23)C1`, the growth is 33.2% (inactive).
Turning to `COc1ccc(N=Nc2c(N)nn3c(N)c(C#N)c(-c4ccccc4)nc23)cc1`, the growth is 31.7% (inactive).
For the compound `COc1ccc(/C=C/C(=O)c2ccc(OC)c(S(N)(=O)=O)c2)c(C(F)(F)F)c1`, the growth was 7.25% (active).
For the compound `COc1ccc(C2=Nc3c(N)nc(N)nc3NC(c3ccc(Oc4nc(Nc5ccc(F)cc5)nc(N(C)C)n4)c(OC)c3)C2)cc1` (stereo unspecified), the growth is 8.9% (active).
On to `COc1ccc(NC(=O)NN2C(=O)c3ccccc3N(C)C2c2ccc(OC)cc2)cc1` (stereo unspecified), for which the growth is 102% (inactive).
Same read-out and setting: in the case of `COc1nc(N)ncc1-c1ccc2ncnc(N3CCc4cc(F)c(Cl)cc43)c2c1` it was -24.9% (active).
As to `COc1ccc(NC(=O)Nc2nc3ccc([N+](=O)[O-])cc3s2)cc1`, the growth is -7.85% (active).
Turning to `COc1ccc(NC(=O)N/N=C/c2c[nH]c3ccccc23)cc1`, the growth was 16.4% (inactive).
On to `CC1=C(C(=O)Nc2ccccc2)C(c2ccc3ccccc3c2)n2c(nc3ccccc32)N1` (stereo unspecified), for which the growth was 17.9% (inactive).
Still for that read-out and setting: in the case of `O=C(N/N=C/c1c[nH]c2ccccc12)Nc1ccccc1Cl` it was -21.3% (active).
On the same count and under the same terms, in the case of `O=C(N=Nc1c(O)[nH]c2ccc(Br)cc12)c1ccc2nc(-c3ccc(Cl)cc3)[nH]c2c1` it was -87.7% (active); in that of `COc1ccc2c(c1)C(Sc1ccc(Br)cc1)c1c(nc(N)c(C#N)c1N)O2` (stereo unspecified), 97.1% (inactive); in that of `C=CC(=O)N1CCN(c2ccc3nc4c(nc3c2C(F)(F)F)C(=O)c2ncccc2C4=O)CC1`, -69.3% (active).
The same measure, in the same setting: in the case of `COc1ccc(NC(=O)CSc2nnc(-c3ccc(-c4nc5ccc(Cl)cc5[nH]4)cc3)o2)cc1` it was 86.2% (inactive).
Turning to `O=c1[nH]c2ccccc2cc1COc1ccc(Nc2nccc(-c3ccc(Cl)cc3)n2)cc1`, the growth was 89.6% (inactive).
Regarding `Cc1ccc(C(=O)Nc2ccc(-n3ccnc3)c(C(F)(F)F)c2)cc1C#Cc1cnc2cccnn12`, the growth is -1.47% (active).
For `Cc1cccc(/C=C/c2ccc(NC(=S)NCCCCN(C)C)cc2)c1`, the growth was -83.5% (active).
As to `N#Cc1cc(-c2ccc3ncnc(N4CCc5cc(F)c(Cl)cc54)c3c2)cnc1N`, the growth is -14.7% (active).
With `COc1ccc(-c2nnc3c(/C=C/c4ccc(Br)cc4)nc4ccccc4n23)cc1`, the growth was 32.7% (inactive).
Consider `O=C(CSc1nnc(-c2ccc(-c3nc4ccccc4[nH]3)cc2)o1)Nc1ccccc1`, for which the growth is 92.9% (inactive).
The same measure, in the same setting: the same measure for `NC(=O)c1ccc(-c2ccc3ncnc(N4CCc5cc(F)c(Cl)cc54)c3c2)cn1`: -7.37% (active).
Take `O=C(Nc1ccc(-c2ccc3c(c2)NC(=O)/C3=C\c2ccc[nH]2)cc1)Nc1ccc(Cl)c(C(F)(F)F)c1`: the growth was -18.4% (active).
Consider `Nc1nn2c(-c3cc4cc(Br)ccc4oc3=O)ccnc2c1N=Nc1ccc(Br)cc1`, for which the growth was 39% (inactive).
Regarding `FC(F)(F)c1cc2c(Cl)ncnc2n1CCN1CCCCC1`, the growth is -10.6% (active).
